# Experimental data as given in PubChem BioAssay (Tox21).
# Inconclusive results are not listed. A call without a number means that no potency is given here. Active and inactive are the calls of the source. The call rests on the fitted dose curve; in most records, active means well fitted cell-killing curve with a large enough effect in the repeat runs; inconclusive means weak or mixed curves, or effect the other way; inactive means no such curve, though single readings can be large or run the other way.
# Experiment: qHTS assay to identify small molecule antagonists of the sonic hedgehog signaling (Shh) pathway - cell viability counter screen (AID 1259367); further: nearly all actives have a fitted effect of over 55% in size
# Conditions: NIH/3T3 Gli1-Luc viability, CellTiter-Fluor, 24 h; series mostly up to 92.4 µM
# Description: National Center for Advancing Translational Sciences [NCATS]
# NIH Chemical Genomics Center [NCGC]
# U.S. Environmental Protection Agency [EPA]
# National Institutes of Environmental Health Sciences [NIEHS]
# National Toxicology Program [NTP]
# U.S. Food and Drug Administration [FDA]
# The sonic hedgehog (Shh) pathway is essential for normal embryonic development. Dysregulation of the Shh pathway can cause severe developmental defects in organs. Therefore chemicals that interfere with the pathway are potential developmental toxicants. A cell line designated 3T3Gli1-Luc (DMB/OARSA/CFSAN/FDA, Laurel, MD), a NIH/3T3 derived clone containing stably integrated Gli1-Luc reporter is used to detect chemical interference of the Shh pathway, by changes in the expression of the firefly Luc gene under the control of the Gli1 transcriptional response element. This cell line was used to screen Tox21 libraries for identifying and prioritizing the potential developmental toxicants that interfere Shh pathway. Conditioned medium-stimulated mode was used to screen for chemicals inhibiting Shh signaling. The cytotoxicity of the compounds was tested in parallel by measuring the cell viability using CellTiter-Fluor assay system (Promega, Madison, WI) in the same wells.
# Tox21 Assay Protocol Summary:
# 3T3 Gli1-Luc cells were dispensed at 2,000 per well in 5uL of culture medium into white solid bottom 1536-well plates (Greiner Bio-One, Monroe, NC) using a Multidrop Combi (Thermo Scientific, Waltham, MA) dispenser. The assay plates were incubated at 37 C and 5% CO2 for 4hr, and then 23nL of compounds dissolved in DMSO and positive control were transferred using a Pintool station (Wako, San Diego, CA). The compound transfer was followed by the addition of 1ul conditioned medium or assay buffer using two separate tips of Flying Reagent Dispenser (FRD, Aurora Discovery, San Diego, CA). The assay plates were incubated at 37C and 5% CO2 for 24hr. For viability read, after 23hr of compound treatment, 1uL of CellTiter-Fluor reagent (Promega Corporation, Madison, WI) was added to each well of the assay plates using Flying Reagent Dispenser (FRD, Aurora Discovery, San Diego, CA) and incubated the assay plates at 37C for 1hr. The fluorescence signal was quantified using a ViewLux plate reader (Perkin Elmer, Shelton, CT).
row,SMILES,Potency
1,O=C(O)c1ccccc1-n1cc(C(=O)O)c(=O)c2cc(Nc3c(F)cc(F)cc3Cl)c(Cl)cc21,inactive
2,O=[N+]([O-])c1ccc(Cl)cc1Cl,inactive
3,CNc1ccccc1,inactive
4,CCOc1ccc2c(c1)C(C)CC(C)(C)N2 (stereo not given),inactive
5,C=CC(O)CCCCC (stereo not given),inactive
6,C=CC(=O)NC(C)(C)C,inactive
7,Cc1cc(C)n(CO)n1,inactive
8,Cc1c(Nc2ncccc2C(=O)O)cccc1C(F)(F)F,inactive
9,Cc1ccc(S(=O)(=O)NC(=O)NC2CCCC2)cc1,inactive
10,CCOC(OCC)OCC,inactive
11,CC(=O)c1ccc(Cl)c(Cl)c1Cl,inactive
12,O=C1c2ccccc2C(=O)c2c1ccc(O)c2O,inactive
13,O=C(O)COCC(=O)O,inactive
14,C=CCCC,inactive
15,COC(=O)Cc1cccc2ccccc12,inactive
16,COc1ccc(CN(CCN(C)C)c2ncccn2)cc1,inactive
17,CO[C@@H]1COCC[C@@H]1N[C@@H]1CC[C@@](C(=O)N2CCc3ncc(C(F)(F)F)cc3C2)(C(C)C)C1,inactive
18,CCCCCCCCCCCCCCCCC(=O)O,inactive
19,NC(=O)c1ccccc1,inactive
20,Cc1cc(SC2=C(O)C[C@@](CCc3ccc(N)cc3)(C(C)C)OC2=O)c(C(C)(C)C)cc1CO,inactive

row,SMILES,Potency
1,N#C[C@@H]1CC(F)(F)CN1C(=O)CNC1CC2CCC(C1)N2c1ncccn1 (stereo not given in full),inactive
2,O=P(c1ccccc1)(c1ccccc1)c1ccccc1,inactive
3,CCCCOc1ccc(N)cc1,inactive
4,CCCCOC(=O)CC#N,inactive
5,Clc1ccccc1-c1nc(-c2ccncc2)no1,inactive
6,COc1cccc([C@H](O)C2CCN(CCc3ccc(F)cc3)CC2)c1OC,inactive
7,Cc1ccc(Cl)c(OCC(O)CNC(C)(C)C)c1 (stereo not given),inactive
8,CC(=O)c1cccnc1,inactive
9,O=[N+]([O-])c1ccccc1CCO,inactive
10,CCC(C(=O)O)c1ccc(N2Cc3ccccc3C2=O)cc1 (stereo not given),inactive
11,CCCCCCOC(=O)c1ccccc1,inactive
12,Cc1ccc2ccccc2c1[N+](=O)[O-],inactive
13,CCC[Si](OC)(OC)OC,inactive
14,CCCC1CCCC(=O)O1 (stereo not given),inactive
15,CCCCCCCCNC,inactive
16,C/C(=C(\CCO)SS/C(CCO)=C(\C)N(C=O)Cc1cnc(C)nc1N)N(C=O)Cc1cnc(C)nc1N,inactive
17,O=C(OCCOCCOCCOC(=O)c1ccccc1)c1ccccc1,inactive
18,Nc1ccc(-c2ccc(F)cc2)cc1,inactive
19,COc1ccc(/C=C/S(=O)(=O)NC(=O)c2ccc(C)cc2Cl)cc1,inactive
20,CC(C)=CCC/C(C)=C/C=N/O,inactive
